Data reported in the supplement of paper PMC6522484.
± gives the standard deviation of the averaged measurements.

What was measured:
[1] = test system: DLD1; assay: cell viability (CellTiter-Glo) relative to plate median (fraction of plate median); higher = more viable cells; settings: 5 µM; treatment time 24 h; reporter: 7TFP
Outline: (§1)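 On parallel plates, a Tecan F500 reader recorded either firefly luciferase or CellTiterGlo luminescence. The plates held colorectal cancer cells stably transduced with lentiviral TCF/Wnt firefly luciferase reporters (7TFP or TCF4/Wnt), seeded in 384-well format and treated 24 h later with library compounds at a final 5 µM for 24 h. Per-well signals were normalised to the plate median (webcellHTS2, additive, no log transformation), and two independent replicates were averaged.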

[2] = test system: HCT116; assay: as above; settings: 5 µM; treatment time 24 h; reporter: TCF4/Wnt
Outline: as §1

[3] = test system: SW480; assay: as above; settings: 5 µM; treatment time 24 h; reporter: 7TFP
Outline: as §1

[4] = test system: DLD1; assay: TCF/Wnt firefly luciferase reporter signal relative to plate median (fraction of plate median); higher = higher Wnt reporter signal; settings: 5 µM; treatment time 24 h; reporter: 7TFP
Outline: as §1

[5] = test system: SW480; assay: as above; settings: 5 µM; treatment time 24 h; reporter: 7TFP
Outline: as §1

Row | SMILES | cell viability [1] | cell viability [2] | cell viability [3] | TCF/Wnt firefly luciferase reporter signal [4] | TCF/Wnt firefly luciferase reporter signal [5]
1 | COc1cc(O)ccc1C(C)=O | 0.941 ± 0.059 | 0.97 ± 0.015 | 0.92 ± 0.0071 | 0.889 ± 0.054 | 0.97 ± 0.026
2 | OC[C@@H](O)[C@@H](O[C@@H]1O[C@H](CO)[C@H](O)[C@H](O)[C@H]1O)[C@H](O)[C@@H](O)CO | 1.02 ± 0.038 | 0.904 ± 0.067 | 0.979 ± 0.021 | 0.781 ± 0.083 | 1.03 ± 0.1
3 | O=C(O)c1cc(=O)c2ccccc2[nH]1 | 1.01 ± 0.021 | 0.968 ± 0.16 | 0.9555 ± 0.0064 | 0.8765 ± 0.0078 | 0.986 ± 0.048
4 | CC1(C)S[C@@H]2[C@H](NC(=O)Cc3ccccc3)C(=O)N2[C@H]1C(=O)O | 0.914 ± 0.0057 | 0.968 ± 0.025 | 1.02 ± 0.067 | 1.16 ± 0.11 | 0.949 ± 0.14
5 | CC(=O)OCC[N+](C)(C)C | 0.987 ± 0.15 | 0.998 ± 0.059 | 0.982 ± 0.014 | 1.01 ± 0.023 | 0.992 ± 0.012
6 | CNS(=O)(=O)c1ccc(NC(=O)c2ccccc2C(=O)O)cc1 | 1.03 ± 0.098 | 1.04 ± 0.042 | 1.04 ± 0.072 | 0.967 ± 0.013 | 1.085 ± 0.0071
7 | COc1cc(OC)c2c(c1Cl)O[C@@]1(C(=O)CC(=O)C[C@H]1C)C2=O | 1.02 ± 0.014 | 0.983 ± 0.14 | 1.005 ± 0.0071 | 1.13 ± 0.057 | 1.02 ± 0.028
8 | CN(C)CCC=C1c2ccccc2COc2ccccc21 | 0.994 ± 0.052 | 1.01 ± 0.021 | 0.949 ± 0.032 | 1.06 ± 0.028 | 1.07 ± 0.014
9 | C=C1c2cccc(O)c2C(=O)C2=C(O)[C@]3(O)C(=O)C(C(N)=O)=C(O)[C@@H](N(C)C)[C@@H]3[C@@H](O)[C@H]12 | 0.968 ± 0.0014 | 0.928 ± 0.13 | 0.969 ± 0.073 | 1.06 ± 0.26 | 1.11 ± 0.064
10 | CC1=CCc2c(cc3oc(C)cc(=O)c3c2O)OC1 | 1 ± 0.084 | 1.02 ± 0.033 | 1.06 ± 0.071 | 1.18 ± 0.15 | 1.11 ± 0.085
11 | Cc1cc(OC(=O)c2c(C)cc(O)cc2O)cc(O)c1C(=O)O | 1.08 ± 0.099 | 1.03 ± 0.035 | 1.1 ± 0.071 | 1.03 ± 0.18 | 1.06 ± 0.05
12 | CCOc1ccc2nc3cc(N)ccc3c(N)c2c1 | 1.02 ± 0.11 | 1.02 ± 0.074 | 0.999 ± 0.016 | 1.1 ± 0.085 | 0.925 ± 0.013
13 | C#C[C@]1(O)CC[C@H]2[C@@H]3CCC4=C(CCC(=O)C4)[C@H]3CC[C@@]21C | 0.905 ± 0.022 | 0.974 ± 0.14 | 0.913 ± 0.014 | 1.07 ± 0.13 | 1.07 ± 0.057
14 | Cc1cc(O)c2c(c1)C(=O)c1cccc(O)c1C2=O | 0.921 ± 0.04 | 1.07 ± 0.21 | 0.936 ± 0.013 | 0.893 ± 0.15 | 0.934 ± 0.042
15 | COc1cc(/C=C/C(=O)O)ccc1O [Ferulic acid (Biofocus)] | 0.923 ± 0.17 | 1.05 ± 0.028 | 1.02 ± 0.014 | 0.962 ± 0.012 | 1.04 ± 0.069
16 | COc1ccc(-c2cc(=O)c3c(OC)c(OC)c(OC)c(OC)c3o2)cc1OC | 0.9 ± 0.064 | 0.914 ± 0.059 | 1.04 ± 0.067 | 0.951 ± 0.034 | 0.992 ± 0.011
17 | O=C(C1CCCCC1)N1CC(=O)N2CCc3ccccc3C2C1 (stereo not given) | 0.9955 ± 0.0064 | 0.984 ± 0.037 | 0.98 ± 0.042 | 1.02 ± 0.034 | 0.918 ± 0.12
18 | O=c1cc(-c2ccc(O)cc2)oc2cc(O[C@@H]3O[C@H](CO)[C@@H](O)[C@H](O)[C@H]3O[C@@H]3OC[C@](O)(CO)[C@H]3O)cc(O)c12 | 0.959 ± 0.052 | 1.04 ± 0.057 | 1 ± 0.021 | 1.045 ± 0.0071 | 1.04 ± 0.057
19 | CC(C)NCC(O)c1cc(O)cc(O)c1 (stereo not given) | 0.999 ± 0.03 | 0.954 ± 0.06 | 0.976 ± 0.048 | 0.914 ± 0.11 | 0.987 ± 0.018
20 | CCOc1cccc(C(=O)c2ccc(O)c(O)c2O)c1 | 1.03 | 1.085 ± 0.0071 | 1.07 ± 0.021 | 1.04 ± 0.088 | 0.932 ± 0.019
21 | OC1(c2ccc(Cl)c(C(F)(F)F)c2)CCN(CCCC(c2ccc(F)cc2)c2ccc(F)cc2)CC1 | 0.982 ± 0.14 | 1.08 ± 0.071 | 0.994 ± 0.023 | 1.1 ± 0.21 | 0.931 ± 0.092
22 | CCOc1ccc2ccccc2c1C(=O)N[C@@H]1C(=O)N2[C@@H]1SC(C)(C)[C@@H]2C(=O)O | 0.991 ± 0.07 | 1.035 ± 0.0071 | 1.06 ± 0.071 | 1.1 ± 0.26 | 1.12 ± 0.057
23 | COc1ccc2c(c1)OC1(O)COc3cc(OC)c(OC)cc3C1=C2 (stereo not given) | 1.01 ± 0.035 | 1.05 ± 0.05 | 1.08 ± 0.035 | 0.985 ± 0.13 | 0.895 ± 0.075
24 | C[C@@H]1CC[C@@]23CCC4(C)[C@@](C=CC5[C@@]6(C)CC[C@H](O)C(C)(C)C6CC[C@]54C)(OC2=O)C3[C@H]1C (stereo not given in full) | 1.025 ± 0.0071 | 1.04 ± 0.028 | 0.993 ± 0.0042 | 1.06 ± 0.18 | 0.994 ± 0.023
25 | C[C@]12CCC(=O)C=C1CC[C@@H]1[C@@H]2[C@@H](O)C[C@@]2(C)[C@H]1CC[C@]2(O)C(=O)COP(=O)(O)O | 0.949 ± 0.0099 | 0.974 ± 0.065 | 0.969 ± 0.03 | 1.01 ± 0.025 | 1.07 ± 0.014
26 | CC(=O)Oc1ccc2c(c1OC(C)=O)OCC1(O)Cc3c(cc(OC(C)=O)c(OC(C)=O)c3OC(C)=O)C21 (stereo not given) | 0.96 ± 0.017 | 1.02 ± 0.074 | 0.959 ± 0.059 | 0.939 ± 0.05 | 0.9105 ± 0.0064
27 | C=CC(C1=CC(=O)C(OC)=CC1=O)c1ccccc1 (stereo not given) | 0.983 ± 0.0014 | 1.05 ± 0.042 | 1.03 ± 0.021 | 0.985 ± 0.079 | 1.01 ± 0.054
28 | O=c1occ(C(O)CO)c2cccc(O)c12 (stereo not given) [Oospoglycol] | 0.886 ± 0.079 | 0.9515 ± 0.0035 | 0.976 ± 0.09 | 1.1 ± 0.11 | 1.01 ± 0.15
29 | O=C(O)c1cn(C2CC2)c2cc(N3CCNCC3)c(F)cc2c1=O | 0.964 ± 0.037 | 0.988 ± 0.015 | 1.03 ± 0.021 | 1.05 ± 0.078 | 1.07 ± 0.014
30 | COc1cc(O)c2c(=O)c(O)c(-c3ccc(O)c(O)c3)oc2c1 | 1.06 ± 0.014 | 0.992 ± 0.11 | 1.065 ± 0.0071 | 1 ± 0.12 | 1.045 ± 0.0071
